The source of these data is PubChem BioAssay AID819 (Columbia University Molecular Screening Center, 2007).

Screen size: about 94,000 compounds; about 280 (0.3%) were called active.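 Rule for the calls: active = activation above 40%, about the mean plus 3 SD, also judged a hit on visual image review; inconclusive = activation above 40% but not a hit on visual review; inactive = activation not above 40% and no visual hit.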 The sample as a whole holds a higher share of actives than the screen did.

The experiment can be described thus: enhancers of NFkB p65 translocation in HUVEC – imaging, IL-1B stimulus, high-content imaging, primary screen (AID 819).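 Note: percent activation is computed from the nuclear over cytoplasmic p65 intensity ratio.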 The note with it: HUVEC IL-1B NFkB p65 nuclear translocation imaging; at 2 µM; active compounds read high.
Regarding `CCOC(=O)c1c(C)oc2cc(Br)c(OCC(N)=O)cc12`, the activation was -3.13% (inactive).
Next, `O=C(CSCc1ccc([N+](=O)[O-])cc1)Nc1cccc(C(=O)Nc2ccccc2C(=O)O)c1`: 7.87% (inactive); `COc1ccc(C2C=C(c3ccc(Br)cc3)Nc3nc(NS(C)(=O)=O)nn32)cc1` (stereo not drawn): 5.63% (inactive).
`CCOC(=O)C1=C(C)NC(C)=C(C(=O)OCC)C1c1ccccn1`: the activation is 1.56% (inactive).
For `OCCN(Cc1ccccc1)Cc1ccc(Cl)cc1`, the activation is -4.34% (inactive).
As for `Cc1ccccc1OC/C(O)=C(\C#N)c1nc2ccccc2[nH]1`, the figure is -7.29% (inactive).
On to `O=C(CN1C(=O)NC(Cc2ccccc2)(Cc2ccccc2)C1=O)NCC1CCCCC1`, for which the activation was 0% (inactive).
With `N#Cc1cc([N+](=O)[O-])ccc1Oc1cccc(/C=N/NC(=O)c2ccc(Cl)cc2)c1`, the activation was 1.88% (inactive).
Next, `COC(=O)c1c(NC(=O)CSc2nncs2)sc2c1CCCCC2`: 144% (active); `COc1ccc(C2CC(c3cccs3)=Nc3ccccc3S2)cc1OC` (stereo not drawn): 3.96% (inactive).
As for `Cc1ccc(CNC(=O)CCNC(=O)Cn2ccc3ccccc3c2=O)cc1`, the activation was -10.3% (inactive).
Next, `CC(=O)c1cnc(SCCN2C(=O)c3ccccc3C2=O)nc1C`: -4.03% (inactive).
For `COc1ccc(NC(=O)CCN2CCCC2)c(OC)c1`, the activation is -7.64% (inactive).
Next, `CCn1c(Cc2cccs2)nnc1SCC(=O)c1ccc(C)cc1`: 8.94% (inactive); `N#Cc1ccc(Oc2cc(C(F)(F)F)nc(-c3ccccn3)n2)cc1`: 49.2% (active).
Consider `Cc1ccc(OCC(=O)N/N=C/c2ccncc2)cc1`, for which the activation was 9.97% (inactive).
Next, `Cc1ccc2[nH]c(=O)c(CN(CCCN(C)C)C(=O)Nc3cccc(Cl)c3)cc2c1`: 20.3% (inactive).
As for `Cc1ccc2nc(-c3ccccc3)cc(C(=O)O)c2c1`, the activation was 1.92% (inactive).
Next, `COc1cc(OC)cc(C(=O)NC2CCN(C(=O)N3c4ccccc4Sc4ccccc43)CC2)c1`: 1.07% (inactive); `CC(C)c1ccc(NC(=O)CCN2C(=O)c3ccc([N+](=O)[O-])cc3C2=O)cc1`: 6.09% (inactive); `CCCn1nnc(NC(=O)COc2ccc(CC)cc2)n1`: 6.08% (inactive).
Next, `O=C(CN1CCN(c2ccc(Cl)cc2)CC1)N1CCCC1`: -4.06% (inactive); `CC1=C(C(N)=O)C(c2sccc2C)n2nnnc2N1` (stereo not drawn): -11.1% (inactive).
Next, `CCCC(O)(c1ccc(OC)cc1)C(CN(C)C)c1ccccc1` (stereo not drawn): 8.96% (inactive).
Turning to `Cc1cc(O)cc(O)c1C(=O)Cc1cnn(-c2ccccc2)c1`, the activation is -0.94% (inactive).
In the case of `CCC(=O)Nc1ccc2nc(C)n(Cc3ccccc3Cl)c(=O)c2c1`, the activation is -5.54% (inactive).
Consider `CC(Sc1nnc(Cc2ccc([N+](=O)[O-])cc2)o1)C(N)=O` (stereo not drawn), for which the activation was 0.99% (inactive).
As for `CON(C)S(=O)(=O)c1ccc2c(c1)NC(=O)C1CCCN21` (stereo not drawn), the figure is 6.63% (inactive).
